According to PubChem BioAssay (Tox21):
Several values for one entry are separate records, joined by “and”; a condition that tells them apart may be missing. Equal entries are not always repeated. Inconclusive results are not listed. Some compounds were tested as several samples or in several runs, with calls that do not always agree. Activity calls are given as the source filed them. Unless noted, calls come from the whole dose curve; as a rule, active = well fitted curve in the direction sought with a large enough effect in the repeat runs; inconclusive = weak or mixed curves; inactive = no such curve, though single readings can be large; an effect the other way counts as inactive or inconclusive.

How the values were obtained:
[1] = qHTS assay to identify small molecule antagonists of the estrogen related receptor (ERR) signaling pathway from Tox21 library - cell viability counter screen (AID 1224834); note: nearly all actives have a fitted effect of over 30% in size
Summary of the method: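 ERR cells, 2,000/well; 6 h settle at 37 C/5% CO2; pin-tool compound transfer in DMSO; 17.5 h at 37 C; CellTiter-Fluor, 30 min; fluorescence intensity.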

[2] = molecular target: Luciferin 4-monooxygenase (Photinus pyralis) (UniProt P08659); experiment: qHTS assay to identify small molecule inhibitors of firefly luciferase (AID 1224835); note: nearly all actives have a fitted effect of over 25% in size; note: potency is the fitted concentration of half-maximal effect
Sequence of Luciferin 4-monooxygenase (Photinus pyralis) (P08659 whole entry, looked up): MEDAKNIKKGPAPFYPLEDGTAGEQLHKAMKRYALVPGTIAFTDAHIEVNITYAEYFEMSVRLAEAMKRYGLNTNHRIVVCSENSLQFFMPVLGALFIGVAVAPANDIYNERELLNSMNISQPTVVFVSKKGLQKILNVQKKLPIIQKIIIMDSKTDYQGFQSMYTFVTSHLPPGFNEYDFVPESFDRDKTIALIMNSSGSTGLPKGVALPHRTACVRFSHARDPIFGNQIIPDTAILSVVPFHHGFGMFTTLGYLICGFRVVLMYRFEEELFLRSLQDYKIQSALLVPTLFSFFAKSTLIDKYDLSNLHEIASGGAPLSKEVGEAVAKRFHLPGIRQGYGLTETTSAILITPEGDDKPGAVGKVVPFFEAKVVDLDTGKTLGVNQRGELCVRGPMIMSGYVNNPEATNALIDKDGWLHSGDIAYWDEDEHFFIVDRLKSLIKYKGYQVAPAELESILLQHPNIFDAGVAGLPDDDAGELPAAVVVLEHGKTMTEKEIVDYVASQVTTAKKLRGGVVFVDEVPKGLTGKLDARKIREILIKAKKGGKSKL
Summary of the method: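 Inhibition of purified Photinus luciferase is measured by luminescence. Substrate levels (D-luciferin, ATP) sit at their KM values. Each compound is tested in a concentration series.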

[3] = qHTS assay to identify small molecule agonists of the constitutive androstane receptor (CAR) signaling pathway - cell viability counter screen (AID 1224836); note: nearly all actives have a fitted effect of over 45% in size
Summary of the method: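 Using CellTiter-Fluor, viability of HepG2 cells harbouring hCAR and CYP2B6-2.2kb was measured following 23 h incubation with a 15-concentration compound series plus PK11195 (0.75 uM final).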

[4] = qHTS assay to identify small molecule antagonists of the constitutive androstane receptor (CAR) signaling pathway - cell viability counter screen (AID 1224837); note: nearly all actives have a fitted effect of over 45% in size
Summary of the method: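 Viability was measured with CellTiter-Fluor in a HepG2 line carrying stably transfected hCAR and a CYP2B6-2.2kb construct. Cells were exposed for 23 hr at 37 C to 15 compound concentrations with 50 nM CITCO as agonist.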

[5] = molecular target: Nuclear receptor subfamily 1 group I member 3 (Homo sapiens) (UniProt Q14994); experiment: qHTS assay to identify small molecule antagonists of the constitutive androstane receptor (CAR) signaling pathway (AID 1224838);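 note: HepG2 cells stably expressing hCAR with CYP2B6 luciferase reporter stimulated by CITCO; nearly all actives have a fitted effect of over 40% in size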; note: potency is the fitted concentration of half-maximal effect
Sequence of Nuclear receptor subfamily 1 group I member 3 (Homo sapiens) (Q14994 whole entry, looked up): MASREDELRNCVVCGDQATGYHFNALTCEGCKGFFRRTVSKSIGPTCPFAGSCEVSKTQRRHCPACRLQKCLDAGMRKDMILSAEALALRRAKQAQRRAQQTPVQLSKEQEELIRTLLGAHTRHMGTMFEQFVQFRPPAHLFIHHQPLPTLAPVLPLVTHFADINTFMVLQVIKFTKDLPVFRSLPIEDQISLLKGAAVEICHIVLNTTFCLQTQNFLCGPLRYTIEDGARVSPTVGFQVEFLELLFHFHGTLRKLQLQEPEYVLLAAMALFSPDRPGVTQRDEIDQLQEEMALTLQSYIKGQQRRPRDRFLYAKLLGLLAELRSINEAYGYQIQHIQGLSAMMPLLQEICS
Summary of the method: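 Antagonist mode used CITCO at a final 50 nM to activate CAR in human hepatoma HepG2 cells carrying stable hCAR and a 2.2 kb CYP2B6 promoter-luciferase construct. Compounds were tested at 15 concentrations over 24 h, with luminescence as the end point.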

[6] = molecular target: Nuclear receptor subfamily 1 group I member 3 (Homo sapiens) (UniProt Q14994); experiment: qHTS assay to identify small molecule agonists of the constitutive androstane receptor (CAR) signaling pathway (AID 1224839); note: nearly all actives have a fitted effect of over 15% in size; note: potency is the fitted concentration of half-maximal effect
Summary of the method: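 Double-stable HepG2 cells (hCAR, CYP2B6-2.2kb) seeded 4 h before compound addition. Exposure 24 h with 0.75 uM PK11195 final. Luciferase detected by ONE-Glo.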

[7] = qHTS assay to identify small molecule antagonists of the estrogen related receptor signaling pathway with the pleiotropic PPARgamma coactivator (PGC) from Tox21 10K library - cell viability counter screen (AID 1224840; active = well fitted cell-killing curve with a large enough effect in the repeat runs, not every such curve was filed as active; note: nearly all actives have a fitted effect of over 40% in size)
Summary of the method: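 Multiplexed viability counter screen in the PGC/ERR cell line: cells treated with DMSO-dissolved compounds for 17.5 hours at 37 C, then viability measured as CellTiter-Fluor fluorescence.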

[8] = qHTS assay to identify small molecule antagonists of the estrogen related receptor signaling pathway with the pleiotropic PPARgamma coactivator (PGC) from Tox21 10K library (AID 1224841; call rule not given here; note: actives are mostly falling curves and most rising ones were filed inactive; nearly all actives have a fitted effect of over 50% in size)
Summary of the method: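 Steps: plate 2,000 PGC/ERR cells per well; incubate 6 h at 37 C with 5% CO2; transfer compounds from DMSO stocks by pin tool; incubate 18 h at 37 C; add One-Glo; measure luminescence 30 min later.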

[9] = qHTS assay to identify small molecule agonists of the estrogen related receptor signaling pathway with the pleiotropic PPARgamma coactivator (PGC) from Tox21 10K library (AID 1224842); note: nearly all actives have a fitted effect of over 15% in size; note: potency is the fitted concentration of half-maximal effect
Summary of the method: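 Luminescence from One-Glo (30 min, room temperature) measured after PGC/ERR cells had 18 h at 37 C with pinned compound (23 nL in DMSO). Cells had been seeded at 2,000 per well and pre-incubated 6 h.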

[10] = molecular target: Thyrotropin receptor (Homo sapiens) (UniProt P16473); experiment: qHTS assay to identify small molecule agonists of the thyroid stimulating hormone receptor (TSHR) signaling pathway (AID 1224843; calls by dose curve; note: nearly all actives have a fitted effect of over 45% in size)
Sequence of Thyrotropin receptor (Homo sapiens) (P16473 whole entry, looked up): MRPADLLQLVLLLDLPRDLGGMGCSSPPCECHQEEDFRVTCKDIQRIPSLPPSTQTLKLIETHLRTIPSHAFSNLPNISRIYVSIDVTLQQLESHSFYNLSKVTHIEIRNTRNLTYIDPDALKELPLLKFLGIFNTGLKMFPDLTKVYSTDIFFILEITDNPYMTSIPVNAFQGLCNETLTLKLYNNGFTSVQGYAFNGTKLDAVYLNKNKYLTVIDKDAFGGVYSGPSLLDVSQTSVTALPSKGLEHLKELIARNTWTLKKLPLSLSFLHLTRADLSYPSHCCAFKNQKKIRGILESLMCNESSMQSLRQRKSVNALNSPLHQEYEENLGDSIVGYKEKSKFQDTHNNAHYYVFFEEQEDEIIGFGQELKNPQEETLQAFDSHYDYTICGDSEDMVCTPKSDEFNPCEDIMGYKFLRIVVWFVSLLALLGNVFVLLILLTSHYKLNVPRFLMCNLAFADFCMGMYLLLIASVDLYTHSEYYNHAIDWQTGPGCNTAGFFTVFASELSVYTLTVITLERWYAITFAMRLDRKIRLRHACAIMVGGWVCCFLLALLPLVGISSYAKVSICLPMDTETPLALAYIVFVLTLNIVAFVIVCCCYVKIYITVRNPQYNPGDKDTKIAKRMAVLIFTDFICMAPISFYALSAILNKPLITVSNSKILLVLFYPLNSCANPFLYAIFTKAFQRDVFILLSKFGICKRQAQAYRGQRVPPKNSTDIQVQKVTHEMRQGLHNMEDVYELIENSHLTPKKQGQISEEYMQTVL
Summary of the method: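 A cell-based cAMP HTRF format was run in TSHR-transfected HEK293 cells, 800 per well. Treatment: 30 min, room temperature. Detection: 1 h with labelled cAMP and anti-cAMP cryptate. Concentration-response over 15 points, three replicates.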

[11] = qHTS assay to identify small molecule agonists of the hypoxia (HIF-1) signaling pathway - cell viability counter screen (AID 1224844; calls by dose curve; note: nearly all actives have a fitted effect of over 50% in size)
Summary of the method: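 Cytotoxicity was measured in parallel with the HRE-driven beta-lactamase readout: after 17 hrs of compound exposure at 37C, HRE-bla ME-180 cells received CellTiter-Glo and luminescence was recorded 30 min later.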

[12] = qHTS assay to identify small molecule agonists of H2AX (AID 1224845; active = well fitted activation curve with a large enough effect in the signal ratio in the repeat runs, not every such curve was filed as active; the % refers to the signal ratio)
Summary of the method: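 Phospho-H2AX Ser139 measured by HTRF (ex 320 nm; em 665 and 620 nm) after 24 hr antibody incubation. Compounds, 15 concentrations, 0.76% DMSO, were applied to CHO-K1 cells for 3hr at 37C before lysis.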

[13] = qHTS assay to identify small molecule agonists of the hypoxia (HIF-1) signaling pathway (AID 1224846; active = well fitted activation curve with a large enough effect in the signal ratio in the repeat runs, not every such curve was filed as active; the % refers to the signal ratio)
Summary of the method: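 Compounds from the Tox21 10K library, dissolved in DMSO, are tested for induction of a hypoxia response element–controlled beta-lactamase reporter in ME-180 cells. Exposure lasts 17 hrs at 37C after a 5 hr settling period, followed by CCF4-AM FRET substrate.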

[14] = qHTS assay to identify small molecule agonists of H2AX - cell viability counter screen (AID 1224847; calls by dose curve; note: nearly all actives have a fitted effect of over 30% in size; note: potency is the fitted concentration of half-maximal effect)
Summary of the method: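 Quantitative HTS viability measurement: CHO-K1 wild-type cells in serum (10% FBS) medium, short 3 hr drug exposure at 37C with 0.76% DMSO, CellTiter-Glo luminescent detection.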

[15] = qHTS assay to identify small molecule antagonists of the estrogen related receptor (ERR) signaling pathway from Tox21 library (AID 1224848); note: nearly all actives have a fitted effect of over 50% in size
Summary of the method: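 ERR cell line, 2,000 cells/well. 6 h settle, then compound (DMSO) added; 18 h at 37 C; ONE-Glo luminescence after 30 min RT.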

[16] = qHTS assay to identify small molecule agonists of the estrogen related receptor (ERR) signaling pathway from Tox21 library (AID 1224849; calls by dose curve; note: nearly all actives have a fitted effect of over 15% in size); details: ERR reporter cell line, ONE-Glo luciferase, 18 h
Summary of the method: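 Cells carrying the ERR reporter were plated and allowed to settle for 6 h, exposed to library compounds for 18 h at 37 C, then lysed with ONE-Glo and luminescence measured.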

[17] = qHTS RealTime-Glo MT Cell Viability Assay in HepG2 cells - 24 hour (AID 1224867); note: nearly all actives have a fitted effect of over 50% in size
Summary of the method: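 Compound treatment began 5 h after plating HepG2 cells (600/well) with NanoLuc luciferase and prosubstrate. Plates stayed at 37 C for 40 h; luminescence was captured at six time points, 0 h through 40 h.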

[18] = qHTS RealTime-Glo MT Cell Viability Assay in HEK293 cells - 32 hour (AID 1224868)
Summary of the method: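 Quantitative high-throughput screen of the Tox21 10K library in HEK293: cells and RealTime-Glo reagents plated together, compound added at 5 h, luminescence monitored through 40 h at 37 C.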

[19] = A CellTox Green Cytotoxicity Assay to monitor cytotoxicity in HEK293 cells - 0 hour (AID 1224869); note: nearly all actives have a fitted effect of over 50% in size; note: potency is the fitted concentration of half-maximal effect
Summary of the method: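 Cells (HEK293, 600/well) and dye reagent are dispensed together. After 5 h at 37 C, 23 nL compound is pinned in. Plates stay at 37 C for 40 h with fluorescence read at 0h, 8h, 16h, 24h, 32h and 40h.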

[20] = qHTS assay to identify small molecule agonists of the estrogen related receptor signaling pathway with the pleiotropic PPARgamma coactivator (PGC) (AID 1224823)
Summary of the method: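 In this quantitative high-throughput screen, an 18 h, 37 C treatment of PGC/ERR cells with compounds in DMSO preceded a One-Glo luminescence read taken after 30 min at room temperature.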
% is set by controls: 0 for no effect and ±100 for the full control effect.

CNC(=O)O/N=C/C(C)(C)SC
inactive: Potency [1] | Potency [2] | Potency [3] | Potency [4] | Potency [5] | Potency [6] | Potency [7] | Potency [8] | Potency [9] | Potency [10] | Potency [11] | Potency [12] | outcome [13] | Potency [14] | Potency [15] | activity change, positive = activation ([16]; at 92.4 µM (top of the series)) 5.2% and 5.41% | outcome [17] | Potency [18] | Potency [19]

COC(=O)Nc1cccc(OC(=O)Nc2cccc(C)c2)c1
inactive: Potency [1] | Potency [3] | Potency [4] | Potency [5] | Potency [7] | Potency [8] | Potency [11] | Potency [12] | outcome [13] | Potency [14] | Potency [15] | outcome [17] | Potency [18] | Potency [19]
active: Potency [2] 6.33 µM and 12.6 µM | Potency [6] 30.6 µM and 4.86 µM | Potency [9] 13.7 µM | activity change, positive = activation ([16]; at 92.4 µM (top of the series)) 26.6% and 34.9%

Sc1ccccc1
62 µM (active) and inactive: Potency [5]
inactive: Potency [1] | Potency [2] | Potency [3] | Potency [4] | Potency [6] | Potency [7] | Potency [10] | Potency [11] | Potency [12] | outcome [13] | Potency [14] | outcome [17] | Potency [18] | Potency [19]

CCOc1ccc(N)cc1
inactive and 79.6 µM (active): Potency [2]
inactive: Potency [1] | Potency [3] | Potency [4] | Potency [5] | Potency [6] | Potency [7] | Potency [8] | Potency [9] | Potency [10] | Potency [11] | Potency [12] | outcome [13] | Potency [14] | activity change, positive = activation ([16]; at 92.4 µM (top of the series)) -23.9% and -14.2% | outcome [17] | Potency [18] | Potency [19]

Cc1cc(Cl)ccc1OC(C)C(=O)O (stereo unspecified)
inactive: Potency [1] | Potency [2] | Potency [3] | Potency [4] | Potency [6] | Potency [7] | Potency [11] | Potency [12] | outcome [13] | Potency [14] | outcome [17] | Potency [18] | Potency [19]

CC(C)c1cccc(C(C)C)c1O
inactive and 38.9 µM (active): Potency [19]
inactive: outcome [20] | Potency [1] | Potency [2] | Potency [3] | Potency [4] | Potency [5] | Potency [7] | Potency [8] | Potency [9] | Potency [10] | Potency [11] | Potency [12] | Potency [15] | activity change, positive = activation ([16]; at 42.5 µM (top of the series)) -0.995% | activity change, positive = activation ([16]; at 92.4 µM (top of the series)) -9.76% and -27.6% | outcome [17] | Potency [18]
50.5 µM (active) and inactive: Potency [14]

CN(C)C(=O)Cl
inactive: Potency [1] | Potency [2] | Potency [3] | Potency [4] | Potency [5] | Potency [6] | Potency [7] | Potency [8] | Potency [9] | Potency [10] | Potency [11] | Potency [12] | outcome [13] | Potency [14] | Potency [15] | activity change, positive = activation ([16]; at 92.4 µM (top of the series)) 5.68% and 6.16% | outcome [17] | Potency [18] | Potency [19]
